In experiment [1] the target is Nuclear receptor subfamily 1 group I member 2 (Homo sapiens) (UniProt O75469). The experiment is described as follows: Human pregnane X receptor (PXR) small molecule agonists, qHTS assay (AID 1346982). Also: nearly all actives have a fitted effect of over 35% in size. The method, boiled down:
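Tox21 qHTS; PXR-Luc HepG2; compounds pinned from DMSO; 24 hr, 37 C; ONE-Glo luciferase detection, 30 min room temperature.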
For orientation: Quantitative high-throughput screening tests each substance at several concentrations.

Experiment [2] has as its target Cytochrome P450 2D6 (Homo sapiens) (UniProt P10635). The experiment is described as follows: Cytochrome P450 Family 2 Subfamily D Member 6 (CYP2D6) small molecule antagonists: luciferase reporter qHTS assay (AID 1671196). Also: nearly all actives have a fitted effect of over 50% in size. Also: potency is read from the fitted curve at half-maximal effect. As to activity change, negative = inhibition: series mostly up to about 120 µM. In short, it runs like this:
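Room-temperature luminescent CYP2D6 activity assay: compound preincubated 10 min with enzyme–substrate mix, NADPH-initiated reaction 1 h, detection reagent 20 min before reading.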
(Reporter assays use an easily measured gene product as a stand-in for the process of interest.)

Experiment [3] addresses Cytochrome P450 2C19 (Homo sapiens) (UniProt P33261). The experiment is described as follows: Cytochrome P450 Family 2 Subfamily C Member 19 (CYP2C19) small molecule antagonists: luciferase reporter qHTS assay (AID 1671197). Also: nearly all actives have a fitted effect of over 65% in size. Also: potency is read from the fitted curve at half-maximal effect. As to activity change, negative = inhibition: series mostly up to about 120 µM. In short, it runs like this:
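Luminescent readout of CYP2C19 activity: luciferin product detected 20 min after adding detection reagent. Before that, compound and enzyme-substrate mix preincubated 10 min at room temperature; NADPH-regenerating system started a 1 h, 37C reaction. Ketoconazole as positive control.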

The target of experiment [4] is Cytochrome P450 2C9 (Homo sapiens) (UniProt P11712). Put plainly: Cytochrome P450 Family 2 Subfamily C Member 9 (CYP2C9) small molecule antagonists: luciferase reporter qHTS assay (AID 1671198). Also: nearly all actives have a fitted effect of over 50% in size. Also: potency is read from the fitted curve at half-maximal effect. As to activity change, negative = inhibition: series mostly up to about 120 µM. The method, boiled down:
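Enzyme-substrate mix preincubated with compound 10 min at room temperature; reaction started with NADPH regeneration solution, 1 h 37C. Luminescent luciferin product read after 20 min detection reagent.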

Experiment [5] concerns the target Cytochrome P450 1A2 (Homo sapiens) (UniProt P05177). The experiment is described as follows: Cytochrome P450 Family 1 Subfamily A Member 2 (CYP1A2) small molecule antagonists: luciferase reporter qHTS assay (AID 1671199). Also: nearly all actives have a fitted effect of over 50% in size. Also: potency is read from the fitted curve at half-maximal effect. As to activity change, negative = inhibition: series mostly up to about 120 µM. The method, boiled down: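 Room-temperature CYP1A2 reaction with proluciferin substrate: compounds added from DMSO, 10 min preincubation, NADPH regeneration for 1 h. Luciferin detection reagent then added; luminescence recorded as RLU.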

Experiment [6] addresses Voltage-gated inwardly rectifying potassium channel KCNH2 (Homo sapiens) (UniProt Q12809). Put plainly: Human Ether-a-go-go-Related Gene (hERG) channel small molecule antagonists: fluorescence cell-based qHTS assay (AID 1671200). Also: nearly all actives have a fitted effect of over 50% in size. Also: potency is read from the fitted curve at half-maximal effect.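 As to activity change, negative = inhibition: hERG-expressing U2OS cells given a thallium stimulus after FluxOR II dye loading; series mostly up to about 77 µM.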 The method, boiled down: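 First, 1000 cells per well are seeded and cultured overnight at 37 C. Next, FluxOR II dye is loaded for 1 h at room temperature, protected from light. After 10 more minutes, stimulus is added and fluorescence is read.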
In general terms: Block of hERG is tested as a sign of cardiac risk.

In experiment [7] the target is Cytochrome P450 3A4 (Homo sapiens) (UniProt P08684). The experiment is described as follows: Cytochrome P450 Family 3 Subfamily A Member 4 (CYP3A4) small molecule antagonists: luciferase reporter qHTS assay (AID 1671201). Also: nearly all actives have a fitted effect of over 50% in size. Also: potency is read from the fitted curve at half-maximal effect. As to activity change, negative = inhibition: series mostly up to about 120 µM. In short, it runs like this:
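Enzyme and proluciferin substrate are mixed with test chemicals for 10 min, then NADPH regeneration system drives turnover for 1 h at room temperature. A detection reagent halts the reaction; luminescence after 20 min gives relative activity.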

Molecules are shown by their SMILES. Records with an inconclusive call do not appear. A number with no mark means an inactive call. Calls of active or inactive are those of the source. Calls follow the shape of the dose curve; as a rule, active = well fitted curve in the direction sought with a large enough effect in the repeat runs; inconclusive = weak or mixed curves; inactive = no such curve, though single readings can be large; an effect the other way counts as inactive or inconclusive.

In PubChem BioAssay (Tox21) one finds Potency, activation and activity change, negative = inhibition data, which are given here for 28 compounds.
% is scaled to controls: 0 for no effect and ±100 for the full control effect.

Sequence of Cytochrome P450 1A2 (Homo sapiens) (P05177 whole entry, looked up): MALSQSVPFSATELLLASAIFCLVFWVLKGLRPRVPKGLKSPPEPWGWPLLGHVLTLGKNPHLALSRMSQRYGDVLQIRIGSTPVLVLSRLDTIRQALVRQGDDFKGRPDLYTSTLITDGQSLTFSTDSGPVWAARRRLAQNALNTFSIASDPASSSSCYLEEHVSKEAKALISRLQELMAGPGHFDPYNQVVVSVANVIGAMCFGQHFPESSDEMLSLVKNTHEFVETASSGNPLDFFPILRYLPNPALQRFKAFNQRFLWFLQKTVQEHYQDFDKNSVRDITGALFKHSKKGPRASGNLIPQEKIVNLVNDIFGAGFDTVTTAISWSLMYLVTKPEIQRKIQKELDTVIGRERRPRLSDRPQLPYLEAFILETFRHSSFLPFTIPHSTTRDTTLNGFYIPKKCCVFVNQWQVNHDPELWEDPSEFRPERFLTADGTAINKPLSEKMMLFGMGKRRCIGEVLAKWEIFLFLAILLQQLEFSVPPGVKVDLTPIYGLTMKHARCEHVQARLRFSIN
Sequence of Cytochrome P450 2C19 (Homo sapiens) (P33261 whole entry, looked up): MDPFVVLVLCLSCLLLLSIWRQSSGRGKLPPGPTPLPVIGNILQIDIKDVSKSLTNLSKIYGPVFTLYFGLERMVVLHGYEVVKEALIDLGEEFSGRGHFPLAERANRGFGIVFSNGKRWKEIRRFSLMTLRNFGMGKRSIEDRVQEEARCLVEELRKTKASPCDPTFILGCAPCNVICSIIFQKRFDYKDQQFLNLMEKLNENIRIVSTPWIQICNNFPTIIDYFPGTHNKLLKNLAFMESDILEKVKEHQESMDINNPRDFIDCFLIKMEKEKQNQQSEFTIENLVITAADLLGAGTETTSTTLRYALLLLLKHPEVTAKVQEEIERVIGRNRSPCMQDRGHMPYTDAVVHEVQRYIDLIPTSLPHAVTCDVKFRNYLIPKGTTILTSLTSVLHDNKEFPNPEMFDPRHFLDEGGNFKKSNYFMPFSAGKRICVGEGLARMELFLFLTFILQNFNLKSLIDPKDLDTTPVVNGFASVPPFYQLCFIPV
Sequence of Voltage-gated inwardly rectifying potassium channel KCNH2 (Homo sapiens) (Q12809 whole entry, looked up): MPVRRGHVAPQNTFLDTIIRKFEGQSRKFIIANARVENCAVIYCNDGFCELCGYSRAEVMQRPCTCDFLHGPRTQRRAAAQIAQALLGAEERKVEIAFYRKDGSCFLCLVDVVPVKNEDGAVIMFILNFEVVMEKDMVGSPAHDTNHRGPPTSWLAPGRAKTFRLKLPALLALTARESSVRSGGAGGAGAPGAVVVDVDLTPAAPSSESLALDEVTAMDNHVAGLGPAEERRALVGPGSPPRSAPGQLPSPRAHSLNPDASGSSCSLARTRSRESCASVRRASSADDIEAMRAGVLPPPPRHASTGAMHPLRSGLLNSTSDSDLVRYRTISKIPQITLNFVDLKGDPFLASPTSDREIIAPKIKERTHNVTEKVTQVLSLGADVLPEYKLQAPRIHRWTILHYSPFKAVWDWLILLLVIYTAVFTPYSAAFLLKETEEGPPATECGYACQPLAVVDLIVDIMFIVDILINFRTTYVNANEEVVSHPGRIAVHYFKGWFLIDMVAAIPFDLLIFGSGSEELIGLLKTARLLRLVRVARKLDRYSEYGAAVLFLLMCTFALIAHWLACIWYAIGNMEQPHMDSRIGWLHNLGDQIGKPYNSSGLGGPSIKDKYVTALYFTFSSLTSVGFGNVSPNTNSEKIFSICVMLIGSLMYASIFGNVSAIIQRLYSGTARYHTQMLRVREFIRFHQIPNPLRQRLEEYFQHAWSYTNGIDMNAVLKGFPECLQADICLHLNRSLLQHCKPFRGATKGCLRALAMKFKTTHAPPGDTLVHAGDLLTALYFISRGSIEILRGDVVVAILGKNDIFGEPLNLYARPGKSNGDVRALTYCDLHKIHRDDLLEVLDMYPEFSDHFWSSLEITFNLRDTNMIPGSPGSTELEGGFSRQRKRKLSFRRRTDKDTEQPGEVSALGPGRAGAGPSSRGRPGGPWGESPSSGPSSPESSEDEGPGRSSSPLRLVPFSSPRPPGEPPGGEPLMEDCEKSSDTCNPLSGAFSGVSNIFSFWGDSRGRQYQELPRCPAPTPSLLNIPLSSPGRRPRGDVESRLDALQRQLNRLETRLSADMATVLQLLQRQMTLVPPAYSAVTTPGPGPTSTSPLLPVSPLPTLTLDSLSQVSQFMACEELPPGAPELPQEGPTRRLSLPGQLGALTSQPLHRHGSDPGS
Sequence of Cytochrome P450 2D6 (Homo sapiens) (P10635 whole entry, looked up): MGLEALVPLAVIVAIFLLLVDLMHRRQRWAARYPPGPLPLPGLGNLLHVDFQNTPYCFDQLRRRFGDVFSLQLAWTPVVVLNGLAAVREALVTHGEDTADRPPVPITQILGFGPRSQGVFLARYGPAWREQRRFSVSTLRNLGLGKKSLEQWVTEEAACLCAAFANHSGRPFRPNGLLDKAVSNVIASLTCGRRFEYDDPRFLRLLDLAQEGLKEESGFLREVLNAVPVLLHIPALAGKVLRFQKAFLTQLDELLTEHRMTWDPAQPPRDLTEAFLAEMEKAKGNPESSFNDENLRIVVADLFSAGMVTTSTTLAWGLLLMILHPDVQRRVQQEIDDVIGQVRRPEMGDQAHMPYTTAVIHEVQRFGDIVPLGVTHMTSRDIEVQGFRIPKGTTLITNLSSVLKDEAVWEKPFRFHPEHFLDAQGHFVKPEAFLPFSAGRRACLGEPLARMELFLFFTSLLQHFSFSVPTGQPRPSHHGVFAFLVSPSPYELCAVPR
Sequence of Cytochrome P450 2C9 (Homo sapiens) (P11712 whole entry, looked up): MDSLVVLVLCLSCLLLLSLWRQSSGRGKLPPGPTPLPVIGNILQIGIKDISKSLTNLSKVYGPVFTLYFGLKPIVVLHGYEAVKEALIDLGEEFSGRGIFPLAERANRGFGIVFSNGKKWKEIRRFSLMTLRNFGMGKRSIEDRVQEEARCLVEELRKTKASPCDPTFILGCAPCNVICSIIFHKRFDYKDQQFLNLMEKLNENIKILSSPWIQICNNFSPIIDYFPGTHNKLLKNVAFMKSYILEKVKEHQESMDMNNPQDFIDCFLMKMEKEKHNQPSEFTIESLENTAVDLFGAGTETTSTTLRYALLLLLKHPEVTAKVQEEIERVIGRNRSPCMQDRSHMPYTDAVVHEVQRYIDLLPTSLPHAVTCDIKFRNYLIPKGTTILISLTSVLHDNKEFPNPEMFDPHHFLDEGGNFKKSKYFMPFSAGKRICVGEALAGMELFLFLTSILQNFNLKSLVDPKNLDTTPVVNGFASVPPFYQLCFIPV
Sequence of Nuclear receptor subfamily 1 group I member 2 (Homo sapiens) (O75469 whole entry, looked up): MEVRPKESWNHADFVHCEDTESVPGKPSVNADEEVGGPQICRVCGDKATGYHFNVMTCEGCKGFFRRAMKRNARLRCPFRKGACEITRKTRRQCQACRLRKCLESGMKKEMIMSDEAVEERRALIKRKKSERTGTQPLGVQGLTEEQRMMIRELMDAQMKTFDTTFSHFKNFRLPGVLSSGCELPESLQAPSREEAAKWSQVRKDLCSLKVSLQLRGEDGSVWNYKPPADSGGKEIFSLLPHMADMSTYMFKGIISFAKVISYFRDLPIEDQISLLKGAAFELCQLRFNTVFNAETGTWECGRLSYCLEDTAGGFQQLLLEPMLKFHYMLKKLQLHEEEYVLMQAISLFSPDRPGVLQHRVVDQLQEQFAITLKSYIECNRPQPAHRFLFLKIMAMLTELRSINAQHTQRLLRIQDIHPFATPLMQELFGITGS
Sequence of Cytochrome P450 3A4 (Homo sapiens) (P08684 whole entry, looked up): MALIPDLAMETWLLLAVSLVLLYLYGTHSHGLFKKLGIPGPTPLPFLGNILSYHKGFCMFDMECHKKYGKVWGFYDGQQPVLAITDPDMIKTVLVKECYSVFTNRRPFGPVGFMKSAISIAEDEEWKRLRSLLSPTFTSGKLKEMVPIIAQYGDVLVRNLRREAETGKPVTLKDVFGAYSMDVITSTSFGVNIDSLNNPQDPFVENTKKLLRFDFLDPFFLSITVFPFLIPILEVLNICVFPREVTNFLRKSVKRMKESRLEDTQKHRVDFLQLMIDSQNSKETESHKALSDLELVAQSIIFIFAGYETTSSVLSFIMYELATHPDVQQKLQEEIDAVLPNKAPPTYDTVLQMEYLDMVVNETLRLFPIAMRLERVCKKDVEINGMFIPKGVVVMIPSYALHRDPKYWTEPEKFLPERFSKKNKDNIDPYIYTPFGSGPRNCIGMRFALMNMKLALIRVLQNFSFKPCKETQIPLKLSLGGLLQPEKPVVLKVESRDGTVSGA

As for `C=C[C@@H](C)CCC=C(C)C`, the Potency result in experiment [1], in experiment [2], in experiment [3], in experiment [4], in experiment [6] and in experiment [7] was “inactive” throughout. In addition, the Potency in experiment [5] was 39.9 µM (active).

With `CC(C)(C)NCCO`, the Potency entry in experiment [1], in experiment [2], in experiment [3], in experiment [4], in experiment [6] and in experiment [7] was “inactive” in each case. In addition, the Potency in experiment [5] is 39.9 µM (active).

In the case of `CCOC(=O)C(C)(C)C`, the Potency result in experiment [1], in experiment [2], in experiment [3], in experiment [4], in experiment [5] and in experiment [6] was “inactive” in each case. The Potency result in experiment [7] is “inactive”.

For the compound `CCC(C)(C)C1CCC(=O)CC1`, the Potency entry in experiment [1], in experiment [2], in experiment [3], in experiment [4], in experiment [5] and in experiment [6] was “inactive” each time. Moreover, the Potency result in experiment [7] was “inactive”.

For `CCCCCCCCCCCCC1CO1` (centres undefined), the Potency entry in experiment [1], in experiment [2], in experiment [3], in experiment [4], in experiment [5] and in experiment [6] was “inactive” in each case. Besides, the Potency result in experiment [7] was “inactive”.

Consider `CCN1CN(CC)CN(CC)C1`, for which the Potency result in experiment [1], in experiment [2], in experiment [3], in experiment [4], in experiment [5] and in experiment [6] was “inactive” throughout. In addition, the Potency entry in experiment [7] was “inactive”.

With `C=CCCCCCCCCCCC`, the activation in experiment [1] was -8.11% [at 8.39 µM]. For the same compound, the activity change, negative = inhibition is -22.8% [at 10.5 µM] in experiment [2]; 11.6% [at 10.5 µM] in experiment [3]; -1.77% [at 10.5 µM] in experiment [4]; -6.04% [at 10.5 µM] in experiment [5]; 6.79% [at 6.97 µM] in experiment [6]; 4% [at 10.5 µM] in experiment [7].

In the case of `CC(C)COC(=O)CCCCC(=O)OCC(C)C`, the Potency result in experiment [1], in experiment [2], in experiment [3], in experiment [6] and in experiment [7] was “inactive” in each case. Further, the Potency in experiment [4] was 22.4 µM (active); in experiment [5], 39.9 µM (active).

Consider `CCCCCCCCCCCCCCCCCCN(C)C`, for which the Potency result in experiment [1], in experiment [2], in experiment [3], in experiment [4], in experiment [5] and in experiment [6] was “inactive” each time. Also, the Potency entry in experiment [7] is “inactive”.

On to `O=P(O)(O)OCC(O)CO` (centres undefined), for which the Potency entry in experiment [1], in experiment [2], in experiment [3], in experiment [4], in experiment [5] and in experiment [6] was “inactive” throughout. For the same compound, in experiment [7], the Potency entry is “inactive”.

Turning to `Cc1nc(C)nc(N2C[C@@H](C)N(c3ccnc([C@@H](C)O)n3)[C@@H](C)C2)n1`, the Potency result in experiment [1], in experiment [2], in experiment [3], in experiment [4], in experiment [5] and in experiment [6] was “inactive” throughout. For the same compound, the Potency result in experiment [7] is “inactive”.

As for `CC(=O)OC[C@H]1O[C@@H](OC(C)=O)[C@H](OC(C)=O)[C@@H]1OC(C)=O`, the Potency result in experiment [1], in experiment [2], in experiment [3], in experiment [4], in experiment [5] and in experiment [6] was “inactive” in each case. For the same compound, in experiment [7], the Potency entry was “inactive”.

Consider `N#CCCOCCOCCC#N`, for which the Potency entry in experiment [1], in experiment [2], in experiment [3], in experiment [4], in experiment [6] and in experiment [7] was “inactive” each time. The Potency in experiment [5] was 39.9 µM (active).

With `C[CH2][Ge]([Cl])([CH2]C)[CH2]C`, the Potency entry in experiment [1], in experiment [2], in experiment [3], in experiment [4], in experiment [5] and in experiment [6] was “inactive” in each case. The Potency result in experiment [7] was “inactive”.

As to `CC(CC(=O)O)CC(C)(C)C` (centres undefined), the Potency entry in experiment [1], in experiment [2], in experiment [3], in experiment [4], in experiment [5] and in experiment [6] was “inactive” in each case. In experiment [7], the Potency result was “inactive”.

For `CCCCCCCCCCCCC`, the Potency entry in experiment [1], in experiment [2], in experiment [3], in experiment [4], in experiment [5] and in experiment [6] was “inactive” in each case. In addition, in experiment [7], the Potency result is “inactive”.

For `CO[Si](CCCCl)(OC)OC`, the Potency result in experiment [1], in experiment [5] and in experiment [6] was “inactive” in each case. Also, the Potency in experiment [2] was 31.2 µM (active); in experiment [3], 39.3 µM (active); in experiment [4] it was 39.3 µM (active); in experiment [7], 3.51 µM (active).

As to `C=C(C)[C@@H]1CC[C@@H](C)C[C@@H]1O`, the Potency entry in experiment [1], in experiment [2], in experiment [3], in experiment [4], in experiment [6] and in experiment [7] was “inactive” throughout. The Potency in experiment [5] is 39.9 µM (active).

As to `FC(F)(F)/C(=N\OCC1OCCO1)c1ccc(Cl)cc1`, the Potency entry in experiment [1], in experiment [2], in experiment [6] and in experiment [7] was “inactive” throughout. For the same compound, the Potency was 1.59 µM (active) in experiment [3], 31.7 µM (active) in experiment [4] and 2.24 µM (active) in experiment [5].

For `O=[Si]=O`, the Potency entry in experiment [1], in experiment [2], in experiment [3], in experiment [4], in experiment [5] and in experiment [6] was “inactive” throughout. For the same compound, the Potency entry in experiment [7] is “inactive”.

In the case of `CC(=O)OCCCc1ccccc1`, the Potency result in experiment [1], in experiment [2], in experiment [3], in experiment [4], in experiment [5] and in experiment [6] was “inactive” in each case. Also, the Potency result in experiment [7] was “inactive”.

Consider `C=CCOc1cc(Cl)ccc1C(=O)NCCN(CC)CC`, for which the Potency entry in experiment [1] and in experiment [4] was “inactive” throughout. In addition, the Potency in experiment [2] is 0.275 µM (active); in experiment [3] it was 6.92 µM (active); in experiment [5], 2.57 µM (active); in experiment [6], 9.52 µM (active); in experiment [7], 17.4 µM (active).

Turning to `CCCCCN(CCCOC)C(=O)C(CCC(=O)O)NC(=O)c1ccc(Cl)c(Cl)c1` (centres undefined), the Potency entry in experiment [1], in experiment [2], in experiment [3], in experiment [6] and in experiment [7] was “inactive” throughout. Also, the Potency is 13.8 µM (active) in experiment [4] and 30.9 µM (active) in experiment [5].

Take `CC(C)C(=O)Nc1cccc(C(F)(F)F)c1`: the Potency entry in experiment [1], in experiment [2], in experiment [3], in experiment [4], in experiment [6] and in experiment [7] was “inactive” throughout. In addition, the Potency in experiment [5] is 7.76 µM (active).

For `CC(=O)c1ccc2c(c1)CCCC2`, the Potency result in experiment [1], in experiment [2], in experiment [4], in experiment [6] and in experiment [7] was “inactive” in each case. Further, the Potency in experiment [3] is 79.6 µM (active); in experiment [5] it was 35.6 µM (active).

As to `CC(C)COC(=O)COc1ccc(Cl)cc1Cl`, the Potency entry in experiment [1], in experiment [2] and in experiment [7] was “inactive” each time. The results for the Potency in experiment [3], in experiment [4] and in experiment [5] were 56.3 µM (active), 31.7 µM (active) and 20 µM (active), respectively.

Take `O=C1NC2NC(=O)NC2N1` (centres undefined): the Potency result in experiment [1], in experiment [2], in experiment [3], in experiment [4] and in experiment [7] was “inactive” throughout. Besides, the Potency in experiment [5] was 35.6 µM (active).

With `COC(=O)CCC(=O)O`, the Potency entry in experiment [1], in experiment [2], in experiment [3], in experiment [4], in experiment [5] and in experiment [6] was “inactive” each time. The Potency result in experiment [7] was “inactive”.
